Source: publication PMC7862700, “An all-to-all approach to the identification of sequence-specific readers for epigenetic DNA modifications on cytosine”

Key:
Test in all cases: DAPPL (digital affinity profiling via proximity ligation, sequencing); 10 mM Tris-HCl pH 7.5, 50 mM NaCl, 1 mM DTT, 4% glycerol, room temperature, 30 min; GST-TFs on glutathione beads, 16-mer random dsDNA library, 0.1% formaldehyde crosslink after washing; high values mean tight binding
[1] = target: T1, FEV (Homo sapiens, UniProt Q99581 1-238); settings: protein: recombinant; tags: N-terminal GST; dsDNA, one strand shown
T1 sequence: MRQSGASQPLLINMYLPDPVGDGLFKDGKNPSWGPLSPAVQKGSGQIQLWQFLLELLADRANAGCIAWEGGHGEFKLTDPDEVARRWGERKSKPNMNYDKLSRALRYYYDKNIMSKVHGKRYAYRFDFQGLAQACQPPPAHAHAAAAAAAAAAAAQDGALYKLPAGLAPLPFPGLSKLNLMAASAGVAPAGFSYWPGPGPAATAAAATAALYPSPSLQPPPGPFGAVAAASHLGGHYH
How it was run: (§1)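 Binding signal is given per hexamer as its read frequency for a factor divided by its frequency in the tag-only sample. GST-fused human transcription factors were expressed in yeast, captured on glutathione beads, barcoded with DNA and pooled with that sample, then incubated with 200 nmole of a 16-mer random double-stranded DNA library in Tris/NaCl/DTT/glycerol buffer for 30 min at room temperature. The pools were then washed, crosslinked, proximity-ligated, amplified by PCR and sequenced on an Illumina NextSeq500.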

[2] = target: ETV5 (Homo sapiens, UniProt P41161 1-510); settings: protein: recombinant; tags: N-terminal GST; dsDNA, one strand shown
How it was run: as §1

[3] = target: HSF1 (Homo sapiens, UniProt Q00613 1-529); settings: protein: recombinant; tags: N-terminal GST; chain copies: 3; dsDNA, one strand shown
How it was run: as §1

[4] = target: T2, SPIC (Homo sapiens, UniProt Q8N5J4 1-248); settings: protein: recombinant; tags: N-terminal GST; dsDNA, one strand shown
T2 sequence: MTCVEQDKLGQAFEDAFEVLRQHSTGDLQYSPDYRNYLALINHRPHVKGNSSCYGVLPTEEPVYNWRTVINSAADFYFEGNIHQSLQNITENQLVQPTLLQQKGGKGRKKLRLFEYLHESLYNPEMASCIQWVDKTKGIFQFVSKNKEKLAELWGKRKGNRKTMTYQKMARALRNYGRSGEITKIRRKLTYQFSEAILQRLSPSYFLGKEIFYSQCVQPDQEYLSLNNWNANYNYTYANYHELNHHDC
How it was run: as §1

[5] = target: ELF4 (Homo sapiens, UniProt Q99607 1-663); settings: protein: recombinant; tags: N-terminal GST; dsDNA, one strand shown
How it was run: as §1

[6] = target: T3, ELK4 (Homo sapiens, UniProt P28324-2 1-405); settings: protein: recombinant; tags: N-terminal GST; dsDNA, one strand shown
T3 sequence: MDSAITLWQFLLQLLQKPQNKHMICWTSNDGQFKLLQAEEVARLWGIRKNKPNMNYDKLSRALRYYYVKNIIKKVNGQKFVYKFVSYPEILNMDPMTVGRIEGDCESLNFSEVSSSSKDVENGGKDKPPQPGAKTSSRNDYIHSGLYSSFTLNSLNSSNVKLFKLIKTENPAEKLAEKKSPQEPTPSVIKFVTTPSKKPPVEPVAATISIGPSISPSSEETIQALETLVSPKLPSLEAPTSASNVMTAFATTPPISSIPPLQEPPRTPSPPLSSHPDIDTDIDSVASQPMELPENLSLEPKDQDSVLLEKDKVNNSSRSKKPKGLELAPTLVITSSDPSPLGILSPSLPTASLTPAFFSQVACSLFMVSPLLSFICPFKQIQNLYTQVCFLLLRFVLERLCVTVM
How it was run: as §1

[7] = target: T4, ETV2 (Homo sapiens, UniProt O00321 1-342); settings: protein: recombinant; tags: N-terminal GST; dsDNA, one strand shown
T4 sequence: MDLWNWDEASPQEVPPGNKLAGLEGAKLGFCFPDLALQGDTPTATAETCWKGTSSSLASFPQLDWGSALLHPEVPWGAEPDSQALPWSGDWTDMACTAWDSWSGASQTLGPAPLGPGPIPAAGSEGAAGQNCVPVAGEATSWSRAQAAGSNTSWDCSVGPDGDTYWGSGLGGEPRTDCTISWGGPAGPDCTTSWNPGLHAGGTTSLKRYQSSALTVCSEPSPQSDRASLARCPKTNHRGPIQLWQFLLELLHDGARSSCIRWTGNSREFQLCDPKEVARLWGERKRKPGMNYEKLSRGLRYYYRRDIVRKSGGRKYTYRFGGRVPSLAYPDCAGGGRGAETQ
How it was run: as §1

[8] = target: T5, ELF3 (Homo sapiens, UniProt P78545 1-371); settings: protein: recombinant; tags: N-terminal GST; dsDNA, one strand shown
T5 sequence: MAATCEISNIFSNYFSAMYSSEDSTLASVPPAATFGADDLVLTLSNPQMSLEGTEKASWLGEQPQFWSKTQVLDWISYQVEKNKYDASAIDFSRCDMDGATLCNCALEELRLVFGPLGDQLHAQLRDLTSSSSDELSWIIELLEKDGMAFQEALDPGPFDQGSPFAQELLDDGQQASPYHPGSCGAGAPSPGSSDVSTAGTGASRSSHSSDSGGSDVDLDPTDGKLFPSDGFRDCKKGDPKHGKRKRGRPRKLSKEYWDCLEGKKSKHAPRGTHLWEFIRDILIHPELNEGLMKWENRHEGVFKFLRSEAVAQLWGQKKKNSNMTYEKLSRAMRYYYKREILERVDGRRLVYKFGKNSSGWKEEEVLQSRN
How it was run: as §1

[9] = target: CRX (Homo sapiens, UniProt O43186 1-299); settings: protein: recombinant; tags: N-terminal GST; dsDNA, one strand shown
How it was run: as §1

[10] = target: ETV1 (Homo sapiens, UniProt P50549 1-477); settings: protein: recombinant; tags: N-terminal GST; dsDNA, one strand shown
How it was run: as §1

[11] = target: T6, ERF (Homo sapiens, UniProt P50548 1-548); settings: protein: recombinant; tags: N-terminal GST; dsDNA, one strand shown
T6 sequence: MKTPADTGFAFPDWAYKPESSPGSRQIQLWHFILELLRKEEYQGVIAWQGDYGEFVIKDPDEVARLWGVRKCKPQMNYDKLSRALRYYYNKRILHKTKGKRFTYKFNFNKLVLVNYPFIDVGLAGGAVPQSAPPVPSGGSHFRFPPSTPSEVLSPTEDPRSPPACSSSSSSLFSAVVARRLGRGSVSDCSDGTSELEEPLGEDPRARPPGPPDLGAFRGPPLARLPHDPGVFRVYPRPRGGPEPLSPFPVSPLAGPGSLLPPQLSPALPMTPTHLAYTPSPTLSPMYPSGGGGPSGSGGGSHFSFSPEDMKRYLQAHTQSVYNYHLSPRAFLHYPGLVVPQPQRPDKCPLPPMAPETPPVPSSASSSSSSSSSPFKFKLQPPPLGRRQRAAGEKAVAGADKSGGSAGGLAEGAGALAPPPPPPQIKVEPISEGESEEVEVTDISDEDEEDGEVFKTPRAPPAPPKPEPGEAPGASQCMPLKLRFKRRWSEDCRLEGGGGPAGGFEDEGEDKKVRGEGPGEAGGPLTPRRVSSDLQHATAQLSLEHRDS
How it was run: as §1

[12] = target: T7, ETV3L (Homo sapiens, UniProt Q6ZN32 1-361); settings: protein: recombinant; tags: N-terminal GST; dsDNA, one strand shown
T7 sequence: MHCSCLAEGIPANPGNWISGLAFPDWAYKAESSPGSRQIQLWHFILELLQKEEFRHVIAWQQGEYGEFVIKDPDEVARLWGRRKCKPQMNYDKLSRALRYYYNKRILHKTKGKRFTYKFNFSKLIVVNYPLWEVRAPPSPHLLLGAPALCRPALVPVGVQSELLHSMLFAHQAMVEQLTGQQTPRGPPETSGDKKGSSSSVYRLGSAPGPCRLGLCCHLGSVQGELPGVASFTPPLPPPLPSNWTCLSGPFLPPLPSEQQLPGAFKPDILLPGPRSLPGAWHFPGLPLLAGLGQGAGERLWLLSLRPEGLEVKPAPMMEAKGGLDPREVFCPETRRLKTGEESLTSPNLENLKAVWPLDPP
How it was run: as §1

[13] = target: T8, ETS2 (Homo sapiens, UniProt P15036 1-469); settings: protein: recombinant; tags: N-terminal GST; dsDNA, one strand shown
T8 sequence: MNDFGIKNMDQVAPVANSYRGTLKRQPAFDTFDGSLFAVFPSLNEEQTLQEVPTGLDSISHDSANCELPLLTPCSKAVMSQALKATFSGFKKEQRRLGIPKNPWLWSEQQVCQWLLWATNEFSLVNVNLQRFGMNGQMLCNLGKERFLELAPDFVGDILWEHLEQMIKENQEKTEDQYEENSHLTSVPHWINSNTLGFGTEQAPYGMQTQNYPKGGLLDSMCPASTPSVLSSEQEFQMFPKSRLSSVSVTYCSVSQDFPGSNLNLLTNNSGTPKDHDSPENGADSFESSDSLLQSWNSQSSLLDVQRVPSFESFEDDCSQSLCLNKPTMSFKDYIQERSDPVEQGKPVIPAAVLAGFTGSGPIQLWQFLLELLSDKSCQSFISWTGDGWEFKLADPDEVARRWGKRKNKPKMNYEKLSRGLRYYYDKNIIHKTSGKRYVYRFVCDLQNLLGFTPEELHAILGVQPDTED
How it was run: as §1

[14] = target: T9, SPDEF (Homo sapiens, UniProt O95238 1-335); settings: protein: recombinant; tags: N-terminal GST; dsDNA, one strand shown
T9 sequence: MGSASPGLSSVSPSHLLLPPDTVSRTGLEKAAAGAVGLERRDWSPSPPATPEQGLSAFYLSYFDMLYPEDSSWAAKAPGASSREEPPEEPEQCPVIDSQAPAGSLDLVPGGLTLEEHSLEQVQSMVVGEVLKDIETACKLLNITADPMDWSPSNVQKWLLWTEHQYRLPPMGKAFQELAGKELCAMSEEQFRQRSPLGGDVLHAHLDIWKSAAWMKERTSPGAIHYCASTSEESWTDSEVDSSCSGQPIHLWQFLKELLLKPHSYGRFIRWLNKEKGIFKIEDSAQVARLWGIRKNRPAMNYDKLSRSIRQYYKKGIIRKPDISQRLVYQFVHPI
How it was run: as §1

[15] = target: T10, ETV7 (Homo sapiens, UniProt Q9Y603 1-341); settings: protein: recombinant; tags: N-terminal GST; dsDNA, one strand shown
T10 sequence: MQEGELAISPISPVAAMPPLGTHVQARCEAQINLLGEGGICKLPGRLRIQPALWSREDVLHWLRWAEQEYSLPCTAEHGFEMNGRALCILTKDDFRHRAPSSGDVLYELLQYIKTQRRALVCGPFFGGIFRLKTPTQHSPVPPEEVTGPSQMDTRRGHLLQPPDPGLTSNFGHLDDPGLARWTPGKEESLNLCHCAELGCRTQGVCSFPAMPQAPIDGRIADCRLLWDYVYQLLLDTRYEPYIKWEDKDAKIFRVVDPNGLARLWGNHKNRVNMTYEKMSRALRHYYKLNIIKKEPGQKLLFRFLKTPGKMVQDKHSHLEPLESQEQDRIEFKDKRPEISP
How it was run: as §1

[16] = target: T11, ELF5 (Homo sapiens, UniProt Q9UKW6-2 1-255); settings: protein: recombinant; tags: N-terminal GST; dsDNA, one strand shown
T11 sequence: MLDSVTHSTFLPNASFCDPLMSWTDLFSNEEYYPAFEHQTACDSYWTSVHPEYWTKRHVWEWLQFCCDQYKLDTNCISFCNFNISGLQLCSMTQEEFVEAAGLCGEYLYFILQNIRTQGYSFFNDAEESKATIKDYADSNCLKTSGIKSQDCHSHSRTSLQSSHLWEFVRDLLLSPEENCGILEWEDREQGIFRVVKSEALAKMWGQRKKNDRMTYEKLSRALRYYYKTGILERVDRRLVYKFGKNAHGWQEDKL
How it was run: as §1

[17] = target: T12, ETV3 (Homo sapiens, UniProt P41162-2 1-143); settings: protein: recombinant; tags: N-terminal GST; dsDNA, one strand shown
T12 sequence: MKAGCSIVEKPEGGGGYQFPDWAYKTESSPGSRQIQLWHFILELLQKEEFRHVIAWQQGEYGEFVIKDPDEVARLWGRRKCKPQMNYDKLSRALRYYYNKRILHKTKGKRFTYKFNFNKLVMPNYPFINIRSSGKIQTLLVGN
How it was run: as §1

[18] = target: ETV6 (Homo sapiens, UniProt P41212 1-452); settings: protein: recombinant; tags: N-terminal GST; dsDNA, one strand shown
How it was run: as §1

Sequence of ETV6 (P41212 whole entry): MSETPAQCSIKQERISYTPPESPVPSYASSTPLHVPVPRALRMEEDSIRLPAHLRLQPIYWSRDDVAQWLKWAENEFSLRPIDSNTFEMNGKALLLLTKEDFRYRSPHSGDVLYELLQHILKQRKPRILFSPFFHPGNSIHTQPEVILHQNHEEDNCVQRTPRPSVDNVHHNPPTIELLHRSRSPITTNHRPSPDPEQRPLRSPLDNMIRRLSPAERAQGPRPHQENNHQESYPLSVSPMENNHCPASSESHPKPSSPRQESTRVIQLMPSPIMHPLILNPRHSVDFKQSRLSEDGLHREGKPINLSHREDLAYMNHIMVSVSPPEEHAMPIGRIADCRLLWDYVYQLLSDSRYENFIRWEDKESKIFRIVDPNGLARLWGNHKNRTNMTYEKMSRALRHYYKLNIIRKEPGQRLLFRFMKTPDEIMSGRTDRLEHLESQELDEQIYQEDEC
Sequence of ELF4 (Q99607 whole entry): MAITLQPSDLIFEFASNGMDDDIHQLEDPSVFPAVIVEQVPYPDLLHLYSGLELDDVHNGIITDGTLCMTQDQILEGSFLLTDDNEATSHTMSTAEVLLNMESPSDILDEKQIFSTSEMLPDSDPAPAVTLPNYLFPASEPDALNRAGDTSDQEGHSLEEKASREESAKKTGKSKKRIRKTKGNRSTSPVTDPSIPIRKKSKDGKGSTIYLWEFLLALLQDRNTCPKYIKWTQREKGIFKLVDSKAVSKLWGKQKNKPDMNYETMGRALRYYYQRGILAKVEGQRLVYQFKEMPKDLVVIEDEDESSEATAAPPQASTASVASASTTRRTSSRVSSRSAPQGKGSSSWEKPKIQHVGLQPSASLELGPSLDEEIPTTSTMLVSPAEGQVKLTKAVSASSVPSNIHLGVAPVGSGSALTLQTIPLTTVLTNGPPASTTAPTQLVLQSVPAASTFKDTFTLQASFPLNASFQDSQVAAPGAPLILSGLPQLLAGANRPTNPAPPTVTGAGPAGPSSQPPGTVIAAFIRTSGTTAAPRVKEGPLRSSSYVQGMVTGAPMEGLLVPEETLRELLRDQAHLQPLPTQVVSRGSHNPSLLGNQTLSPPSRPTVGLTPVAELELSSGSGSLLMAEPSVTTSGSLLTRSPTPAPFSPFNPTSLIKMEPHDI
Sequence of ETV1 (P50549 whole entry): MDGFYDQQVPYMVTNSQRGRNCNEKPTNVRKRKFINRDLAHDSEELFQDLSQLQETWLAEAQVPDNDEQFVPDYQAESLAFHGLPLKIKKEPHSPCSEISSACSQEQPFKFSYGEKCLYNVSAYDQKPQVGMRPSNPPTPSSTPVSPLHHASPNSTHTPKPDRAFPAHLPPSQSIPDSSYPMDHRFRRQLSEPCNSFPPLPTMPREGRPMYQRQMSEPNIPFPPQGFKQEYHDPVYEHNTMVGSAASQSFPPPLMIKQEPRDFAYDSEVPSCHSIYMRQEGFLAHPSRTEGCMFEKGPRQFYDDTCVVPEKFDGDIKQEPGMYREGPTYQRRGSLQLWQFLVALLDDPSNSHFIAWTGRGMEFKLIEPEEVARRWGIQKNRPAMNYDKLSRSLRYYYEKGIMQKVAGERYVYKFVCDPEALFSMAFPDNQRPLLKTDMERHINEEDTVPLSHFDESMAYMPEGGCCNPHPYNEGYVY
Sequence of ETV5 (P41161 whole entry): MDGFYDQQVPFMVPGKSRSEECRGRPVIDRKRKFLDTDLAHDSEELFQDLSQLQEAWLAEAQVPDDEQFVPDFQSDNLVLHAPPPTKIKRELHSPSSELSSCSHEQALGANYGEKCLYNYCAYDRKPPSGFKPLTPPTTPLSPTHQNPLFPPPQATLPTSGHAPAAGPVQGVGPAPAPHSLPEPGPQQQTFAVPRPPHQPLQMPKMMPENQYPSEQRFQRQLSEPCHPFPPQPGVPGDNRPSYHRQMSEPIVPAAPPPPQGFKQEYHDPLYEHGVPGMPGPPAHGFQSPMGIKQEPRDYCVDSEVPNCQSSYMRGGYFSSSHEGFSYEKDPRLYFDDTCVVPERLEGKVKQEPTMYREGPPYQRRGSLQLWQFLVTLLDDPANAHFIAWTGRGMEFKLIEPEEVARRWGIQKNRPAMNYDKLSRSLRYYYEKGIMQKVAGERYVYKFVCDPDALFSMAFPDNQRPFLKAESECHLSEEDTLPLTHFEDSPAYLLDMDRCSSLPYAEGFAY
Sequence of CRX (O43186 whole entry): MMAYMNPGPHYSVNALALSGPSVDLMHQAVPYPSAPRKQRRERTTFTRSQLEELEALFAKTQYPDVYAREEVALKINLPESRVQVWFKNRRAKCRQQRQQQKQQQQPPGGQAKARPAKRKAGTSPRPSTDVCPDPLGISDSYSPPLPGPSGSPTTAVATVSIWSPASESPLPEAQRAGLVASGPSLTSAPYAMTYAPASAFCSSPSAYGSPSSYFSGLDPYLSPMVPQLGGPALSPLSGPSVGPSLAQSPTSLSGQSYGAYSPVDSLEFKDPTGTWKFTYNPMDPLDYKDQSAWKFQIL
Sequence of HSF1 (Q00613 whole entry): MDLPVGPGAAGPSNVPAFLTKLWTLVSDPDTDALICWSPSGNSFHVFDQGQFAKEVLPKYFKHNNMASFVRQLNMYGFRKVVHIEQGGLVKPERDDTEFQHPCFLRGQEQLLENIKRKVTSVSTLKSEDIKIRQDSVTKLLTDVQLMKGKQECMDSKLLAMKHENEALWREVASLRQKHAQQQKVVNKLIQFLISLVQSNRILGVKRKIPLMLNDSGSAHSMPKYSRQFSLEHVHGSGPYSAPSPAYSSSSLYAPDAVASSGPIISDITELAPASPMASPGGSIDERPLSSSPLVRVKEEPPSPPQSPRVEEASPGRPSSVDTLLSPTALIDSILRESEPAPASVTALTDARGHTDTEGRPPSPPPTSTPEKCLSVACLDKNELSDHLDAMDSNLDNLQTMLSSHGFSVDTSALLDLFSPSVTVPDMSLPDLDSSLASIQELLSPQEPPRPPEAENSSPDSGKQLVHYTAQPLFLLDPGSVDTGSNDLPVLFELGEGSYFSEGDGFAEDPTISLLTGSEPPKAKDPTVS

## TTCCCT
[1]
  binding signal: 1.64 fold enrichment (6-mer frequency, TF over GST control)
[2]
  binding signal: 1.69 fold enrichment (6-mer frequency, TF over GST control)
[3]
  binding signal: 1.52 fold enrichment (6-mer frequency, TF over GST control)
[4]
  binding signal: 1.84 fold enrichment (6-mer frequency, TF over GST control)
[5]
  binding signal: 1.79 fold enrichment (6-mer frequency, TF over GST control)
[6]
  binding signal: 1.65 fold enrichment (6-mer frequency, TF over GST control)
[7]
  binding signal: 1.62 fold enrichment (6-mer frequency, TF over GST control)
[8]
  binding signal: 1.57 fold enrichment (6-mer frequency, TF over GST control)
[9]
  binding signal: 1.31 fold enrichment (6-mer frequency, TF over GST control)
[10]
  binding signal: 1.68 fold enrichment (6-mer frequency, TF over GST control)
[11]
  binding signal: 1.58 fold enrichment (6-mer frequency, TF over GST control)
[12]
  binding signal: 1.69 fold enrichment (6-mer frequency, TF over GST control)
[13]
  binding signal: 1.75 fold enrichment (6-mer frequency, TF over GST control)
[14]
  binding signal: 1.47 fold enrichment (6-mer frequency, TF over GST control)
[15]
  binding signal: 1.55 fold enrichment (6-mer frequency, TF over GST control)
[16]
  binding signal: 2.49 fold enrichment (6-mer frequency, TF over GST control)
[17]
  binding signal: 1.75 fold enrichment (6-mer frequency, TF over GST control)
[18]
  binding signal: 1.66 fold enrichment (6-mer frequency, TF over GST control)
